Measured values published in PubChem BioAssay (EPA / NIEHS).
Inconclusive results are not listed. Active and inactive are the calls of the source. How the source made its calls: active means hit-call score of the fitted dose curve at least 0.9, where 1 is the maximum; inconclusive means response in the unintended direction; inactive means score below 0.9.

Each molecule was assayed on Cytochrome P450 2C19 (Homo sapiens) (UniProt P33261) (assay: CLD_CYP2C19_6hr: CellzDirect (CLD) Gene Expression Assay for xenobiotic metabolism (CYP2C19) at 6 hours (AID 2283678)).
Cytochrome P450 2C19 (Homo sapiens), sequence (P33261 whole entry, looked up): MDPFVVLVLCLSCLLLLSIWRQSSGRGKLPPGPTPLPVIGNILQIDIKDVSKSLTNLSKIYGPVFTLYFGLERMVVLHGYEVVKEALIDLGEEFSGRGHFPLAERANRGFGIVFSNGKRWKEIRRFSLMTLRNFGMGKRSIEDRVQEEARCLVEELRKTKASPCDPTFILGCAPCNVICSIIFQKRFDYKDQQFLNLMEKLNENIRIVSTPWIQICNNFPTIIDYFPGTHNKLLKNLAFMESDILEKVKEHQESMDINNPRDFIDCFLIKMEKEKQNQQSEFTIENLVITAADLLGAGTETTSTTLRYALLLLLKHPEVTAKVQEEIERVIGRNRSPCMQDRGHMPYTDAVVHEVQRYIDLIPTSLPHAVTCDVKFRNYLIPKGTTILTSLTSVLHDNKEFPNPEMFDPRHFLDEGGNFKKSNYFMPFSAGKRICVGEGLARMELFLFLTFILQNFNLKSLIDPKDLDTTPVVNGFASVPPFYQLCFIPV
Experimental: CLD_6hr is a cell-based, multiplexed-readout assay that uses hepatocyte, a human liver primary cell, with measurements taken at 6 hours after chemical dosing in a 96-well plate.CLD_CYP2C19_6hr is one of 16 assay component(s) measured or calculated from the CLD_6hr assay. It is designed to make measurements of mRNA induction, a form of inducible reporter, as detected with chemiluminescence signals by Quantitative Nuclease Protection Assay (qNPA) technology.Data from the assay component CLD_CYP2C19_6hr was analyzed at the endpoint, CLD_CYP2C19_6hr, in the positive analysis fitting direction relative to DMSO as the negative control and baseline of activity. Using a type of inducible reporter, gain-of-signal activity can be used to understand changes in the reporter gene as they relate to the gene CYP2C19. Furthermore, this assay endpoint can be referred to as a primary readout. To generalize the intended target to other relatable targets, this assay endpoint is annotated to the cyp intended target family, where subfamily is xenobiotic metabolism.
Human hepatocyte cultures were treated daily for two consecutive days with fresh dosing solutions containing appropriate concentrations of the 320 ToxCast chemicals (chemical identities were blinded to CellzDirect and other ToxCast collaborators), vehicle control (0.2% DMSO), and positive control inducers as summarized in Table 1. Due to the large number of treatment groups and chemicals examined, the ToxCast chemicals were divided into two groups (spanning two independent cultures of hepatocytes from separate donor preparations (Hu778: ToxCast plates 1 and 2; Hu776: ToxCast plates 3 and 4). Each preparation of human hepatocyte cultures was treated with respective vehicle control, medium only control, set of six positive controls/reference chemicals for the five hepatic receptor pathways, and a subset of eight of the ToxCast chemicals (indoxacarb, pyrithiobac-sodium, norflurazon, cyhalofop-butyl, methomyl, thiram, acetochlor, and propiconazole). These replicate data, coupled with internal replicates designed within the blinded ToxCast chemical library, provided additional data to evaluate interindividual differences between hepatocyte preparations and their potential impact on chemical profiles.Cell morphology and integrity were evaluated using phase-contrast microscopy as an indicator of hepatocyte cell health (Tyson & Green, 1987). Cultures for each treatment group (i.e., media, vehicle [0.2% DMSO], positive control inducers [multiple concentrations], and the ToxCast chemicals [multiple concentrations]) were observed and cell morphology was assessed relative to vehicle control cultures at each harvest time point (0, 6, 24, or 48 h). […] Images were evaluated at the conclusion of the study to assess changes in cell integrity and account for the effects of chemical exposure on uncharacteristic changes in concentration-dependent gene expression profiles. The results from these determinations of apparent cytotoxicity were annotated (yes/no) alongside the corresponding qNPA data for reference.At the conclusion of each treatment period, hepatocyte cultures (96-well) were washed with 1 volume of HBSS, lysed by addition of 25 ul ArrayPlate lysis buffer (HTG, Tucson, AZ), and 70 ul/well of Denaturation Oil, denatured by incubation at 95C for 10 min, and frozen at approximately -70C until analysis by nuclease protection assay (qNPA) (Roberts et al., 2007). For qNPA analysis, cell lysates were thawed at 50C for approximately 30 min, qNPA probes were added, and samples were incubated at 95C for 10 min to begin the detection process by denaturing the target RNA, dissociating the duplexes and secondary structure hybridization. At the conclusion of the hybridization period, S1 nuclease reagent was added to each sample to digest all nonprotected nucleotides at 50C for 60-90 min. […]
`Oc1ccc(Cl)cc1Cc1ccccc1` was tested, and the outcome was “inactive”. In the case of `OCCOc1ccccc1`, the outcome was “inactive”. `CNC(=O)Oc1ccccc1OC(C)C` was tested, and the outcome was “inactive”. For `O=[N+]([O-])/N=C1\NCCN1Cc1ccc(Cl)nc1`, the outcome was “inactive”. `CN1CSC(=S)N(C)C1` was tested, and the outcome was “inactive”. For `COC(=O)c1ccccc1S(=O)(=O)NC(=O)Nc1nc(C)nc(OC)n1`, the outcome was “inactive”. With `CCOCN(C(=O)CCl)c1c(C)cccc1CC` the outcome was “inactive”. In the case of `O=C1c2ccccc2C(=O)N1SC(Cl)(Cl)Cl`, the outcome was “inactive”. `CCN(CC)C(=O)SCc1ccc(Cl)cc1` was tested, and the outcome was “inactive”. With `CCCN(CCOc1c(Cl)cc(Cl)cc1Cl)C(=O)n1ccnc1` the outcome was “inactive”. In the case of `CNC(=O)Oc1cccc(N=CN(C)C)c1`, the outcome was “inactive”. `CCC(C)Nc1c([N+](=O)[O-])cc(C(C)(C)C)cc1[N+](=O)[O-]` (stereo not given) was tested, and the outcome was “inactive”. `N#Cc1c(Cl)c(Cl)c(Cl)c(C#N)c1Cl` was tested, and the outcome was “inactive”. For `CNC(=O)CSP(=S)(OC)OC`, the outcome was “inactive”. `COC(=O)c1ccccc1CS(=O)(=O)NC(=O)Nc1nc(OC)cc(OC)n1` was tested, and the outcome was “inactive”. `O=S(=O)(O)C(F)(F)C(F)(F)C(F)(F)C(F)(F)C(F)(F)C(F)(F)C(F)(F)C(F)(F)F` was tested, and the outcome was “inactive”. With `CCC(C)(C)C(=O)OC1=C(c2ccc(Cl)cc2Cl)C(=O)OC12CCCCC2` the outcome was “inactive”. With `O=C(O)C(F)(F)C(F)(F)C(F)(F)C(F)(F)C(F)(F)C(F)(F)C(F)(F)F` the outcome was “inactive”. With `COc1nn(CSP(=S)(OC)OC)c(=O)s1` the outcome was “inactive”. `O=C(NC(=O)c1c(F)cccc1F)Nc1ccc(OC(F)(F)C(F)OC(F)(F)F)c(Cl)c1` (stereo not given) was tested, and the outcome was “inactive”. For `[2H]C1([2H])[n+]2ccccc2-c2cccc[n+]2C1([2H])[2H]`, the outcome was “inactive”. `CCS(=O)(=O)c1cccnc1S(=O)(=O)NC(=O)Nc1nc(OC)cc(OC)n1` was tested, and the outcome was “inactive”. In the case of `Cc1cc(C)nc(NC(=O)NS(=O)(=O)c2ccccc2C(=O)OC2COC2)n1`, the outcome was “inactive”. For `COC(=O)c1ccccc1S(=O)(=O)NC(=O)N(C)c1nc(C)nc(OC)n1`, the outcome was “inactive”. With `CC1(C)C(C=C(Cl)Cl)C1C(=O)OC(C#N)c1ccc(F)c(Oc2ccccc2)c1` (stereo not given) the outcome was “inactive”. In the case of `Cc1[nH]c(=O)n(C(C)(C)C)c(=O)c1Cl`, the outcome was “inactive”. `C#CCN1C(=O)COc2cc(F)c(N3C(=O)C4=C(CCCC4)C3=O)cc21` was tested, and the outcome was “inactive”. For `Clc1ccccc1-c1nnc(-c2ccccc2Cl)nn1`, the outcome was “inactive”. With `CC1(c2ccc(Oc3ccccc3)cc2)OC(=O)N(Nc2ccccc2)C1=O` (stereo not given) the outcome was “inactive”. For `O=C(O)COc1ccc(Cl)cc1Cl`, the outcome was “inactive”.
